Results filed as inconclusive are left out. A call without a number means that no potency is given here. The source made the active and inactive calls. Calls come from the whole dose curve; as a rule, active = well fitted inhibition curve with a large enough effect; inconclusive = small, poorly fitted or top-dose-only effect; inactive = flat fitted curve, though single readings scatter.
Key:
Experiment in all cases: qHTS assay to identify novel small-molecules to repurpose for Merkel cell carcinoma treatment (AID 1296009); note: nearly all actives have a fitted effect of over 60% in size
Conditions in all cases: MCC and control cell lines, CellTiter-Glo viability, 72 h; series mostly up to 46 µM
[1] = system: MCC-13
How it was run: (§1)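 Cells were incubated with compound for 72 hr at 37 degree celsius before CellTiter-Glo addition. Luminescence was normalized with no-cell wells as full cytotoxicity and DMSO as baseline.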

[2] = system: MCC-26
How it was run: as §1

[3] = system: MKL-1
How it was run: as §1

[4] = system: MKL-2
How it was run: as §1

[5] = system: UISO
How it was run: as §1

[6] = system: WaGa
How it was run: as §1
Potency is the fitted concentration of half-maximal effect.

Question: For `CC(C)(C)c1ccc(C(O)CCCN2CCC(C(O)(c3ccccc3)c3ccccc3)CC2)cc1` (stereo not drawn), which Potency [1] is on record?
Answer: Its Potency is “inactive”.

Question: And the Potency [2]?
Answer: Its Potency is “inactive”.

Question: What about the Potency [3] of the same compound?
Answer: The Potency was “inactive”.

Question: And the Potency [4]?
Answer: The Potency was “inactive”.

Question: And the Potency [5]?
Answer: The Potency was “inactive”.

Question: And the Potency [6]?
Answer: Its Potency is “inactive”.

Question: For `NS(=O)(=O)c1cccc2c1C(=O)c1cccc(O)c1C2=O`, which Potency [2] is on record?
Answer: Its Potency is 833 nM (active).

Question: What about the Potency [3] of the same compound?
Answer: The Potency was 132 nM (active).

Question: And the Potency [4]?
Answer: The Potency was 264 nM (active).

Question: What about the Potency [5] of the same compound?
Answer: Its Potency is 662 nM (active).

Question: What about the Potency [6] of the same compound?
Answer: Its Potency is 132 nM (active).

Question: What does the source list for `O=C1c2ccccc2-[n+]2ccc3c([nH]c4ccccc43)c21`?
Answer: Potency [1]: 3320 nM (active); Potency [2]: 7430 nM (active); Potency [3]: 1050 nM (active); Potency [4]: 3320 nM (active); Potency [5]: 662 nM (active); Potency [6]: 2350 nM (active)

Question: With `CC(C)(C)Cn1c(N)nc2ccc(-c3[nH]c(C(C)(C)C)nc3-c3ccc(F)cc3)nc21` as the compound, how does the Potency [2] read?
Answer: The Potency was “inactive”.

Question: What about the Potency [3] of the same compound?
Answer: Its Potency is “inactive”.

Question: What about the Potency [4] of the same compound?
Answer: Its Potency is “inactive”.

Question: `O=c1c(-c2ccc(O)cc2)coc2cc(OC3O[C@H](CO)[C@H](O)[C@H](O)[C@H]3O)cc(O)c12` (stereo partly drawn) was tested. Which Potency [1] did it give?
Answer: Its Potency is “inactive”.

Question: What about the Potency [2] of the same compound?
Answer: Its Potency is “inactive”.

Question: What about the Potency [3] of the same compound?
Answer: Its Potency is “inactive”.

Question: What about the Potency [4] of the same compound?
Answer: The Potency was “inactive”.

Question: What about the Potency [6] of the same compound?
Answer: Its Potency is “inactive”.

Question: Which Potency [2] does the source give for `CC(C)OC(=O)CCCC=CC[C@@H]1[C@H](C=C[C@@H](O)COc2cccc(C(F)(F)F)c2)[C@H](O)C[C@@H]1O` here?
Answer: Its Potency is “inactive”.

Question: And the Potency [3]?
Answer: The Potency was “inactive”.

Question: How did the Potency [1] turn out when `CN1[C@@H]2CCC[C@@H]1CC(NC(=O)c1nn(C)c3ccccc13)C2` (stereo partly drawn) was run?
Answer: Its Potency is “inactive”.

Question: And the Potency [2]?
Answer: The Potency was “inactive”.

Question: What about the Potency [3] of the same compound?
Answer: The Potency was “inactive”.

Question: And the Potency [4]?
Answer: Its Potency is “inactive”.

Question: And the Potency [5]?
Answer: The Potency was “inactive”.

Question: And the Potency [6]?
Answer: Its Potency is “inactive”.

Question: Which results are given for `COc1ccc2c(Oc3ccc(NC(=O)c4c(C)n(CC(C)(C)O)n(-c5ccccc5)c4=O)cc3F)ccnc2c1`?
Answer: Potency [1]: inactive; Potency [2]: inactive; Potency [3]: inactive; Potency [4]: inactive; Potency [6]: inactive

Source: PubChem BioAssay (NCATS)
